Sampled rows, rich in hits. Any-hit rate of the full collection: about 3.9%.
PLCg1 inh = PLC-gamma1 enzyme inhibitors, primary screen, biochemical, fluorescence, purified enzyme; inhibition, % at 12.2 µM; fluorogenic substrate; AID 720700, 2013; hit rate 0.84% among 370,000; 1-phosphatidylinositol 4,5-bisphosphate phosphodiesterase gamma-1 (Homo sapiens), P19174; in the data active means inhibition above about 9.5%
PLCb3 inh = human PLC-beta3 inhibitors, primary screen, biochemical, fluorescence; hit rate 0.18% among 370,000; Purified PLC-beta3, fluorogenic substrate; 1-phosphatidylinositol 4,5-bisphosphate phosphodiesterase beta-3 (Homo sapiens), Q01970; inhibition, % at 12.2 µM; AID 720704, 2013; in the data active means inhibition above about 11%;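 further: 0% = median of compound wells on plate and 100% = full blocker control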
Target sequence (Q01970 whole entry, looked up): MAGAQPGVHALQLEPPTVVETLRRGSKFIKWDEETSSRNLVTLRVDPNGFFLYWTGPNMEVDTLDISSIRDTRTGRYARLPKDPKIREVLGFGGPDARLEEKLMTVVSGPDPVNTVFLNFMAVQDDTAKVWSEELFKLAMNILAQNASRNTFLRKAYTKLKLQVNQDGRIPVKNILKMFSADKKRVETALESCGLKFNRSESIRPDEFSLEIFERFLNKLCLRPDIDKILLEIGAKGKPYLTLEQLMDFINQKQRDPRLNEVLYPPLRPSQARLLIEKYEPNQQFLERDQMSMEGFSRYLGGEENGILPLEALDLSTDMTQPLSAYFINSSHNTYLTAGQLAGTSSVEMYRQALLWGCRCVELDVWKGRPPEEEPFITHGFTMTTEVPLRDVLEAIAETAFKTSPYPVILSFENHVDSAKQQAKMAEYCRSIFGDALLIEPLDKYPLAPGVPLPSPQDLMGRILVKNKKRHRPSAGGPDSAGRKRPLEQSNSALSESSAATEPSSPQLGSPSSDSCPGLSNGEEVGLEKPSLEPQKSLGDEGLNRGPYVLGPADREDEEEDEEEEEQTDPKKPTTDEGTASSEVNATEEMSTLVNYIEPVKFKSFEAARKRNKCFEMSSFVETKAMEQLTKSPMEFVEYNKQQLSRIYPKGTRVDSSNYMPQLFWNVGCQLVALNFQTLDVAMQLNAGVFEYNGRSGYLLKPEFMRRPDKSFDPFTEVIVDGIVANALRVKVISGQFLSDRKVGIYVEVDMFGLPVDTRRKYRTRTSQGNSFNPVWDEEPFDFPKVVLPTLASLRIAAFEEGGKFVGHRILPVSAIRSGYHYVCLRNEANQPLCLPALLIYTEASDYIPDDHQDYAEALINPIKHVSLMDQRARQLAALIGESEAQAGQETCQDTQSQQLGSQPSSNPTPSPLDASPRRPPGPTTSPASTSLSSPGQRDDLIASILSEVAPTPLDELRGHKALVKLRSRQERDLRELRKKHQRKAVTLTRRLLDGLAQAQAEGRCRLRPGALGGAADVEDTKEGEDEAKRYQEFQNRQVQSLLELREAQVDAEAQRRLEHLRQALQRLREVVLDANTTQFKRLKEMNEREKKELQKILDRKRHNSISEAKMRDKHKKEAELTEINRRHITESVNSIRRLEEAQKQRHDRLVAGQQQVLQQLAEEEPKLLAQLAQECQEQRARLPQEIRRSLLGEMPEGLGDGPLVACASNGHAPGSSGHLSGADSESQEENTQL
CR mimetic SO = reduction of superoxide in aged yeast, primary screen, HTS; S. cerevisiae aged cells, superoxide DHE fluorescence; hits give low values; superoxide response (% of plate mean), % at 10 µM; hit rate 0.18% among 330,000; AID 2690, 2010;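 active means superoxide response under a set limit, about three screen SD below normal, cut at about 65% in these data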;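 further: yeast aged for seven days with compound at 30 °C before DHE staining; 100% = average MFI of all compound-treated wells on the plate with controls excluded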
HIF activator = HIF pathway transcriptional activators, primary screen, cell-based, U2OS HRE-luciferase, luminescence; U2OS HRE-luciferase reporter; normalized: DMSO 0%, desferrioxamine 100%; activation, % at 7.5 µM (by protocol); hit rate 0.32% among 300,000;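 active means mean activation of at least 10% of the iron chelator positive control signal, with at least half of replicates also reaching 10%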
AHR act = AHR activators, primary screen, cell-based, luminescence, luciferase reporter, human. Aryl hydrocarbon receptor (Homo sapiens), P35869. hit rate 2.5% among 320,000. activation, % at 5 µM. AID 2796, 2010. AHR-responsive luciferase reporter cells; in the data active means activation above about 47%;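 further: 0% = vehicle wells and 100% = reference agonist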
HGIII-sPLA2 inh = human group III sPLA2 inhibitors, primary screen, biochemical, QFRET, BODIPY PC-A2 liposome substrate; inhibition, % at 12.2 µM; hit rate 0.56% among 370,000; QFRET BODIPY PC-A2 liposome hydrolysis, fluorescence; Group 3 secretory phospholipase A2 (Homo sapiens), Q9NZ20;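 active means inhibition above mean plus 3 SD of compounds lying within the high and low control bounds, cut at about 19% in these data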;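 further: 0% = median of test compound wells and 100% = no enzyme DMSO wells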
Active calls of the source: *.

For COc1ccc(S(=O)(=O)N2CCC(c3cc(-c4cccc5ccccc45)n[nH]3)CC2)cc1 the results were PLCg1 inh 0.8, PLCb3 inh 0.4, CR mimetic SO 104.2, HIF activator 11.2*, AHR act 7.2 and HGIII-sPLA2 inh -33.3.
Screening Nc1nc(NCc2ccco2)nc(Nc2ccc(F)cc2)c1[N+](=O)[O-] returned PLCg1 inh -1.9, PLCb3 inh -1.2, CR mimetic SO 92.2, HIF activator -0.2, AHR act 113.0* and HGIII-sPLA2 inh -5.6.
`O=C(Nc1nccs1)c1ccc2nccnc2c1` gave PLCg1 inh -14.4, PLCb3 inh -17.1, CR mimetic SO 66.3, HIF activator 1.7, AHR act 53.1* and HGIII-sPLA2 inh 2.5.
Screening COc1ccc(CCN2C(=O)c3cccc4cccc(c34)C2=O)cc1OC returned PLCg1 inh 0.9, PLCb3 inh 2.1, CR mimetic SO 86.2, HIF activator -0.2, AHR act 69.7* and HGIII-sPLA2 inh 3.3.
For N/C(=N\OC(=O)c1ccc(F)cc1)c1ccccc1 the results were PLCg1 inh 2.8, PLCb3 inh 2.1, CR mimetic SO 118.6, HIF activator 2.8, AHR act 59.9* and HGIII-sPLA2 inh 4.0.
For O=C(c1ccc(Br)o1)N1CCN(c2ncccn2)CC1 the results were PLCg1 inh 2.2, PLCb3 inh 3.0, CR mimetic SO 118.3, HIF activator 1.0, AHR act 58.7* and HGIII-sPLA2 inh -0.4.
`CC(/C=N/Nc1ncc(C)c(=O)[nH]1)=C\c1ccccc1` gave PLCg1 inh -2.2, PLCb3 inh -4.5, CR mimetic SO 94.4, HIF activator 1.3, AHR act 61.3* and HGIII-sPLA2 inh -2.6.
`COc1cc(C=Nn2c(-c3ccccc3F)n[nH]c2=S)ccc1OCc1ccccc1` gave PLCg1 inh 4.3, PLCb3 inh -1.8 and HGIII-sPLA2 inh -9.4.
For Cc1cc(C)n(-c2ccc(C(=O)N3CCN(c4ccccn4)CC3)cc2)n1 the results were PLCg1 inh 10.3*, PLCb3 inh 1.1, CR mimetic SO 87.7, AHR act 2.8 and HGIII-sPLA2 inh -8.4.
For CC1(C(=O)NS(=O)(=O)C2CC2)CCCN(C(=O)c2cccs2)C1 (stereo not given) the results were PLCg1 inh 1.8, PLCb3 inh -0.7 and HGIII-sPLA2 inh -2.4.
For O=C(Nc1ccc(F)c(Cl)c1)c1cccnc1 the results were PLCg1 inh -1.9, PLCb3 inh -2.9, CR mimetic SO 93.9, HIF activator 2.0, AHR act 15.0 and HGIII-sPLA2 inh -1.9.
COC(=O)[C@]12C[C@H](CC(=O)N3CCC(c4ccccc4)CC3)C(=O)N(Cc3ccc(Cl)cc3Cl)C1=C[C@H](COCc1ccccc1)O[C@@H]2C was read as PLCg1 inh 3.1, PLCb3 inh 0.4 and HGIII-sPLA2 inh 3.9.
`COc1ccc(CN(Cc2cc3cc4c(cc3[nH]c2=O)OCO4)C(=O)NC2CCCCC2)cc1` gave PLCg1 inh -2.3, PLCb3 inh -4.2, CR mimetic SO 102.5, HIF activator 0.0, AHR act 8.7 and HGIII-sPLA2 inh 1.7.
For COc1ccccc1OCCCn1c(=O)oc2ccc(C)cc21 the results were PLCg1 inh -1.0, PLCb3 inh 3.1, CR mimetic SO 75.0, HIF activator 0.3, AHR act 59.7* and HGIII-sPLA2 inh -5.5.
Nc1nc(-c2c[nH]c3ccccc23)cs1 was read as PLCg1 inh -16.3, PLCb3 inh -23.0, CR mimetic SO 122.6, HIF activator 0.0, AHR act 57.8* and HGIII-sPLA2 inh 10.4.
For C[C@@H]1CN([C@@H](C)CO)C(=O)CCCn2nncc2CO[C@@H]1CN(C)C(=O)c1ccc(N2CCN(C)CC2)cc1 the results were PLCg1 inh -1.0, PLCb3 inh -0.7 and HGIII-sPLA2 inh 4.3.
Screening COc1ccc(OC)c(Nc2nc(NCc3ccco3)c3ccccc3n2)c1 returned PLCg1 inh -24.3, PLCb3 inh -31.9, CR mimetic SO 100.9, HIF activator -0.4, AHR act 60.2* and HGIII-sPLA2 inh -10.9.
Screening CSc1ncccc1C(=O)Nc1nccs1 returned PLCg1 inh 5.5, PLCb3 inh 1.6, CR mimetic SO 97.8, HIF activator -0.4, AHR act 21.9 and HGIII-sPLA2 inh 0.8.
Cn1c(N)c(C(=O)COC(=O)CCC2CCCCC2)c(=O)n(C)c1=O was read as PLCg1 inh 0.7, PLCb3 inh -7.5, CR mimetic SO 102.7, HIF activator -0.8, AHR act -0.2 and HGIII-sPLA2 inh -8.0.
`O=C(/C=C/c1ccc(S(=O)(=O)N2CCOCC2)cc1)NCc1ccccc1Cl` gave PLCg1 inh -0.8, PLCb3 inh -1.4, CR mimetic SO 82.5, HIF activator -0.9, AHR act 4.0 and HGIII-sPLA2 inh 0.1.
COc1cc(NC(=O)c2cc3ccccc3cc2O)c(OC)cc1Cl was read as PLCg1 inh inactive, PLCb3 inh inactive, CR mimetic SO 101.0, HIF activator -11.5, AHR act 52.4* and HGIII-sPLA2 inh -44.3.
For CCOC(=O)c1nnc(-c2ccc(C)cc2)nc1Sc1ccc(Cl)cc1 the results were PLCg1 inh 0.1, PLCb3 inh 5.3, CR mimetic SO 81.8, HIF activator 0.0, AHR act 6.3 and HGIII-sPLA2 inh 5.6.
`CCOc1ccccc1NC(=O)C(OC(=O)c1ccccc1)c1ccccc1` (stereo not given) gave PLCg1 inh 2.1, PLCb3 inh 2.0, CR mimetic SO 98.2, HIF activator 0.0, AHR act 3.2 and HGIII-sPLA2 inh -7.7.
For NNC(=O)c1ccc(COc2ccc3ccccc3c2)o1 the results were PLCg1 inh -7.2, PLCb3 inh -9.9, CR mimetic SO 111.4, HIF activator 0.6, AHR act 80.5* and HGIII-sPLA2 inh 0.4.
Screening COc1cc2c(cc1C1NC(=S)NC(C)=C1C(N)=O)CCCC2 (stereo not given) returned PLCg1 inh -1.8, PLCb3 inh 0.7, CR mimetic SO 154.6, HIF activator -0.1, AHR act 1.9 and HGIII-sPLA2 inh 7.8.
`Cc1ccc(S(=O)(=O)N2C[C@H]3[C@H]4C(=O)N(Cc5ccccc5)C(=O)[C@H]4CC(=O)[C@H]3[C@@H]2c2ccccc2)cc1` gave PLCg1 inh -15.7, PLCb3 inh -25.2 and HGIII-sPLA2 inh -12.8.
`O=C(N/N=C/c1ccc2c(c1)OCO2)c1cc2ccccc2o1` gave PLCg1 inh -2.7, PLCb3 inh -9.0, CR mimetic SO 108.1, HIF activator 0.1, AHR act 69.0* and HGIII-sPLA2 inh 4.0.
`O=C(c1ccco1)N1CCN(C(=O)c2ccc(CS(=O)c3ccc(Br)cc3)o2)CC1` (stereo not given) gave PLCg1 inh 5.4, PLCb3 inh -1.4 and HGIII-sPLA2 inh 12.1.
CCOc1ccc(Nc2nc(NCc3ccco3)nc(N)c2[N+](=O)[O-])cc1 was read as PLCg1 inh -0.7, PLCb3 inh -3.6, CR mimetic SO 123.8, HIF activator 0.3, AHR act 7.9 and HGIII-sPLA2 inh -2.6.
`CCC(C)N1CC(O)=C(c2nc3ccccc3[nH]2)C1=N` (stereo not given) gave PLCg1 inh 1.0, PLCb3 inh -3.0, CR mimetic SO 81.8, AHR act 0.6 and HGIII-sPLA2 inh 13.5.

Screening results: PubChem BioAssay, several laboratories
